Measurements from PubChem BioAssay AID504329 (Southern Research Specialized Biocontainment Screening …, 2011).
The campaign covered roughly 340,000 compounds. About 1,000 (0.29%) were called active. Not all results are given here. Results with a measured potency or affinity are listed apart. Unmarked numbers belong to inactive results. No stated cut-off is given here; in the data, inconclusive means inhibition above about 27% without an active follow-up result; inactive means below that.

Assay: H1N1 influenza NS1A inhibitors, functional cell based assay (AID 504329)
Conditions: percent inhibition, at 12.5 µM, stronger effect = higher value
With Oc1cccc(/C=N/NC(=S)NCCN2CCOCC2)c1O the inhibition was -11.6%.
In the case of COc1cc(OC)c(OC)cc1/C=N/NC(=S)NCCN1CCOCC1, the inhibition is reported as -3.02%.
For O=C(NCCCN1CCOCC1)C(=O)N/N=C/c1cccc2ccccc12, the inhibition was -23.6%.
Work on S=C(NCCN1CCOCC1)N/N=C/c1ccccc1 yielded an inhibition of 4.1%.
COc1cc(/C=N/NC(=S)NCCN2CCOCC2)cc(OC)c1OC gave an inhibition of -0.84%.
COc1cc(/C=N/NC(=S)NCCN2CCOCC2)ccc1O showed an inhibition of -6.09%.
For O=C(NCCCN1CCOCC1)C(=O)N/N=C/c1ccccc1Cl, the inhibition was -2.62%.
Compound CCCCNC(=S)N/N=C/c1cccc(OCC)c1O has an inhibition of -0.5%.
For N#C/C(=C\Nc1ccc(Cl)cc1)S(=O)(=O)c1ccccn1, the inhibition was -7.92%.
With Cc1ccc2nc(SCC(=O)Nc3cccc([N+](=O)[O-])c3)[nH]c2c1 the inhibition was 4.1%.
For CCOC(=O)C1=C(C)C(c2ccccc2O)NC(=O)N1 (stereo not given), the inhibition was -4.1%.
CCCOc1ccc(-c2nc(OCC)c3ccccc3n2)cc1 gave an inhibition of -12.4%.
With COc1cc2c(cc1OC)C(c1ccsc1)CC(=O)N2 (stereo not given) the inhibition was 2.33%.
For O=C(O)c1ccccc1Nc1ccccc1C(=O)O, the inhibition was 5.1%.
Compound O=C(O)c1ccccc1Nc1ccnc(Cl)n1 has an inhibition of 4.77%.
Work on CCOC(=O)N1CCC(=C(C#N)C(=O)Nc2cc(OC)ccc2OC)CC1 yielded an inhibition of 7.42%.
For O=C(CSc1n[nH]c(-c2ccncc2)n1)Nc1ccccc1, the inhibition was -1.24%.
For O=C(CSc1n[nH]c(-c2ccco2)n1)Nc1ccccc1F, the inhibition was 2.4%.
COc1ccccc1NC(=O)CSc1n[nH]c(-c2ccco2)n1 showed an inhibition of -13%.
COc1ccccc1NC(=O)CSc1n[nH]c(-c2cccnc2)n1 gave an inhibition of 2.96%.
COc1ccccc1-c1nc(SCC(=O)Nc2ccccc2F)n[nH]1 gave an inhibition of -2.78%.
In the case of Cc1nc(SCC(=O)Nc2cccc(Cl)c2)n[nH]1, the inhibition is reported as -19.4%.
Compound O=C(CSc1n[nH]c(-c2cccnc2)n1)Nc1cccc(Cl)c1 has an inhibition of 0.29%.
O=C(CSc1n[nH]c(-c2cccnc2)n1)Nc1ccccc1 gave an inhibition of -8.39%.
With CCOC(=O)c1c(C)[nH]c(C)c1S(=O)(=O)N(C)CC(=O)Nc1ccccc1F the inhibition was -8.93%.
Work on COc1ccc(OC2C(=O)N(CCc3ccc(OC)c(OC)c3)C2c2ccc3c(c2)OCO3)cc1 (stereo not given) yielded an inhibition of 22.8%.
Work on Cc1cc(C)cc(OCC(O)Cn2nc(C)cc2C)c1 (stereo not given) yielded an inhibition of -5.82%.
CC(C)Cc1nc(Cl)c(C#N)c2c1CCCC2 gave an inhibition of 0.11%.
COCC1CCN(C(=O)C2CCC(=O)N(C3CCCCCC3)C2)CC1 (stereo not given) showed an inhibition of 8.12%.
In the case of COC(=O)CN1C(=O)Nc2ccc(Cl)cc2C1c1ccccc1 (stereo not given), the inhibition is reported as 4.9%.
In the case of CC(=O)c1nn(-c2cccc(C)c2)cc1C(=O)c1cccc(Br)c1, the inhibition is reported as 2.16%.
Compound O=C(Nc1ccc(F)cc1)c1ccc(CSc2ccc(Cl)cc2)o1 has an inhibition of -1.55%.
In the case of C=CCn1c(SCC(=O)C(C)(C)C)nnc1-c1ccccn1, the inhibition is reported as -6.69%.
Compound COc1ccccc1N1CCN(S(=O)(=O)c2c(C(=O)N3CCOCC3)c(C)n(C)c2C)CC1 has an inhibition of 6.32%.
With CCCCCOc1ccc(C(O)C(CN2CCOCC2)c2ccccc2)cc1 (stereo not given) the inhibition was -5.3%.
C[C@H](CO)N1C[C@H](C)[C@@H](CN(C)Cc2ccncc2)Oc2c(NS(=O)(=O)c3ccccc3)cccc2C1=O gave an inhibition of -17%.
Cc1ccc(C)c(NC(=O)CSc2n[nH]c(-c3ccncc3)n2)c1 gave an inhibition of -3.36%.
Work on COc1ccc(NC(=O)CSc2n[nH]c(-c3ccco3)n2)cc1 yielded an inhibition of -5.29%.
O=C(CSc1n[nH]c(-c2ccco2)n1)Nc1ccc(F)cc1 showed an inhibition of 7.45%.
O=C(CSc1n[nH]c(-c2cccnc2)n1)Nc1ccc(Cl)cc1 gave an inhibition of 2.6%.
COc1ccc(NC(=O)CSc2ccccn2)cc1 gave an inhibition of 4.92%.
For Cc1ccccc1NC(=O)CSc1n[nH]c(-c2ccccn2)n1, the inhibition was -5.83%.
Work on O=C(CSc1n[nH]c(-c2ccncc2)n1)Nc1ccc(Cl)cc1 yielded an inhibition of -0.89%.
O=C(CSc1n[nH]c(-c2ccncc2)n1)Nc1ccc(F)cc1 showed an inhibition of 0.02%.
In the case of C[C@@H](NC(=O)Cn1cnc2c(NCc3ccccc3)ncnc21)c1cccc2ccccc12, the inhibition is reported as -9.17%.
For CCN(CC(=O)Nc1ccccc1C(F)(F)F)C(=O)CCS(=O)(=O)c1ccc(Cl)cc1, the inhibition was -2.32%.
CC(C)CN(C(=O)CN(C)CC(=O)Nc1ccc(Cl)c(C(F)(F)F)c1)c1c(N)n(CC(C)C)c(=O)[nH]c1=O showed an inhibition of -3.46%.
In the case of CN=C1CC(C)(C)CC(=O)/C1=C(/O)CCCN1C(=O)c2ccccc2C1=O, the inhibition is reported as -2.2%.
Work on CC12CCC(=O)N1C(C(=O)Nc1nc(-c3ccc(F)c(F)c3)cs1)CS2 (stereo not given) yielded an inhibition of -0.9%.
Compound Cc1cccc(NC(=S)NC2CC3CCCC(C2)N3CC(C)C)c1 (stereo not given) has an inhibition of -0.58%.
Work on COc1cccc(CN2CC(C(=O)N(C)Cc3ccnc4ccccc34)CCC2=O)c1 (stereo not given) yielded an inhibition of -0.38%.
In the case of COc1cc2cc(CN(CCCN3CCOCC3)C(=O)Nc3ccccc3F)c(=O)[nH]c2cc1OC, the inhibition is reported as -7.1%.
In the case of CCCCNC(=O)Cc1coc2ccc3ccccc3c12, the inhibition is reported as -8.22%.
In the case of CCC(C)[C@H](NS(=O)(=O)c1ccc(C)cc1)C(=O)N1CCC(C(=O)N[C@H](C(=O)O)c2ccccc2)CC1 (stereo not given in full), the inhibition is reported as -3.12%.
COc1ccc2[nH]c3c(c2c1)CCN1C(=O)C(CC(=O)NCCCn2ccnc2)C[C@H](C(=O)N2CCOCC2)[C@@]31C (stereo not given in full) gave an inhibition of -0.65%.
Compound COc1ccc(S(=O)(=O)N2CN3CCN(C3)C2)cc1OC has an inhibition of -1.61%.
CC(=O)Nc1cccc(OCC(=O)NCCC2=CCCCC2)c1 showed an inhibition of 5.18%.
Cc1ccc(NC(=O)CSc2n[nH]c(-c3ccncc3)n2)cc1 showed an inhibition of -14.5%.
Work on Cc1ccc(NC(=O)CSc2n[nH]c(-c3ccco3)n2)cc1 yielded an inhibition of -7.19%.
In the case of CCC(C)(C)C1CCc2[nH]nc(C(=O)NCCCNC(=O)OC(C)(C)C)c2C1 (stereo not given), the inhibition is reported as 7.94%.
